Laboratory results as given in PubChem BioAssay (Tox21).
Results filed as inconclusive are left out. Where a call stands in place of a potency, no number is given. The source made the active and inactive calls. Calls come from the whole dose curve; as a rule, active = well fitted cell-killing curve with a large enough effect in the repeat runs; inconclusive = weak or mixed curves, or effect the other way; inactive = no such curve, though single readings can be large or run the other way.

Test: qHTS assay to identify small molecule antagonists of the vitamin D receptor (VDR) signaling pathway - cell viability counter screen (AID 743225); note: nearly all actives have a fitted effect of over 50% in size
Conditions: VDR-bla HEK293T viability, CellTiter-Glo luminescence, 16 h; series mostly up to 61 µM
Excerpt: U.S. Tox21 Program National Center for Advancing Translational Sciences [NCATS] NIH Chemical Genomics Center [NCGC] U.S. Environmental Protection Agency [EPA] National Institutes of Environmental Health Sciences [NIEHS] National Toxicology Program [NTP] U.S. Food and Drug Administration [FDA] Tox21 Assay Overview: The vitamin D receptor (VDR), a member of nuclear hormone receptor superfamily, plays a critical role in calcium homeostasis and bone metabolism. It is also involved in cell differentiation and growth, and thrombogenicity. To identify the compounds that inhibit VDR signaling, the VDR-UAS-bla HEK 293T cell line (Invitrogen, Carlsbad, CA, USA) containing a beta-lactamase reporter gene under the control of an upstream activator sequence (UAS) was used to screen the Tox21 10K compound library. The cytotoxicity of the Tox21 compound library against the VDR-bla cell line was tested in parallel by measuring the cell viability using CellTiter-Glo assay (Promega, Madison, WI) in the same wells.
Tox21 Assay Protocol Summary: VDR-bla cells were dispensed at 2,000 cells/5 uL of assay medium per well into black wall/clear-bottom 1536-well plates using a Multidrop Combi (Thermo Fisher Scientific, Waltham, MA) dispenser. After the assay plates were incubated at a 37C and 5% CO2 for 4 h, 23 nL of compounds dissolved in DMSO, positive controls or DMSO only was transferred to the assay plate by a Pintool station (Kalypsys, San Diego, CA), followed by addition of 1 uL of 1-alpha, 25-Dihydroxy Vitamin D3 (3 nM, final concentration in the wells) using a Bioraptr Flying Reagent Dispenser (FRD) workstation (Beckman Coulter, Indianapolis, IN). The plates were incubated at 37C and 5% CO2 for 16 h, and then 1 uL of LiveBLAzerTM B/G FRET substrate was added using a Bioraptr FRD. The plates were incubated at room temperature for 2 h and fluorescence intensity was measured by an Envision plate reader (PerkinElmer, Shelton, CT). For cell viability readout that measures cytotoxicity, 3 ul/well of CellTiter-Glo reagent was added into the assay plates using a Bioraptr FRD. After 30 min incubation at room temperature, the luminescence intensity in the plates was measured using a ViewLux plate reader (PerkinElmer).
Potency is the fitted concentration of half-maximal effect.

SMILES	Potency
Cc1ccc(C(=O)C(C)CN2CCCCC2)cc1 (stereo not given)	inactive
Cc1cccc(Oc2ccccc2)c1	inactive
CCCC[C@H]1CN(CC2CCOCC2)C(=O)OC12CCN(C1(C)CCN(C(=O)c3c(C)ncnc3C)CC1)CC2	inactive
O=C(Cl)c1c(Cl)cccc1Cl	inactive
CN1CCN(C2=Nc3ccccc3Sc3ccc(Cl)cc32)CC1	inactive
O=C=NC1CCC(CC2CCC(N=C=O)CC2)CC1 (stereo not given)	inactive
O=C(NN1CCCC1)NS(=O)(=O)c1ccc(Cl)cc1	inactive
CCOC(=S)SSC(=S)OCC	inactive
c1ccc(OCc2ccc(CCCN3CCOCC3)cc2)cc1	inactive
C1CCC2OC2C1 (stereo not given)	inactive
O=C(O)C(c1ccc(Cl)cc1)c1ccc(Cl)cc1	inactive
CC(C)(C)c1ccc(S)cc1	inactive
Cc1ccc(C(C)c2ccc(C)c(C)c2)cc1C	inactive
NC(=S)N/N=C/c1cccnc1	inactive
C=Cc1c(C)c2cc3[nH]c(cc4nc(cc5nc(cc1[nH]2)C(C)=C5CCC(=O)O)C(CCC(=O)O)=C4C)c(C)c3C=C	inactive
Nc1nc(N)c2nc(CNc3ccc(C(=O)N[C@@H](CCC(=O)O)C(=O)O)cc3)cnc2n1	28.8 nM (active)
c1ccc(CNCc2ccccc2)cc1	inactive
NCc1ccccc1	inactive
O=C(/C=C/c1ccc(O)c(O)c1)O[C@@H]1C[C@](O)(C(=O)O)C[C@@H](O)[C@H]1O	inactive
O=C(c1ccccc1)c1ccc2n1CCC2C(=O)O (stereo not given)	inactive

SMILES	Potency
O=c1c2ccccc2nnn1CCl	inactive
O=C1c2cccc(O)c2C(=O)c2c(O)cc(CO)cc21	inactive
Cl/C(=C\n1cncn1)c1ccc(Cl)cc1Cl	inactive
COc1cc(C(C)(C)C)c(O)c(C(C)(C)C)c1	inactive
CN1CCN(C2=Nc3cc(Cl)ccc3Nc3ccccc32)CC1	inactive
CCCCCCOC(=O)CCC	inactive
O=C(C(=O)c1ccc(Br)cc1)c1ccc(Br)cc1	inactive
CCOC(=O)C1=NN(c2ccccc2)C(=O)C1	inactive
O=[N+]([O-])c1cccc(Cl)c1Cl	inactive
Cc1cc(O)ccc1N	inactive
CN(C)CC/C=C1\c2ccccc2COc2ccccc21	inactive
C=C(C)C(=O)OCCOc1ccccc1	inactive
CCCCc1cc2ccccc2c(OCCN(C)C)n1	inactive
CC1CCc2cc(F)cc3c(=O)c(C(=O)O)cn1c23 (stereo not given)	inactive
NCCCOCCOCCOCCCN	inactive
C=C(C)C(=O)OC(C)C	inactive
CC[C@H](C)[C@H](N)C(=O)O	inactive
N#Cc1cc2ccccc2c2ccccc12	inactive
CC(=O)Nc1ccc(/C=N/NC(N)=S)cc1	inactive
CCCC(C)C	inactive
